Test results taken from PMC7862700, “An all-to-all approach to the identification of sequence-specific readers for epigenetic DNA modifications on cytosine”.

Experiments:
Experiment in all cases: DAPPL (digital affinity profiling via proximity ligation, sequencing); 10 mM Tris-HCl pH 7.5, 50 mM NaCl, 1 mM DTT, 4% glycerol, room temperature, 30 min; GST-TFs on glutathione beads, 16-mer random dsDNA library, 0.1% formaldehyde crosslink after washing; high values mean tight binding
Conditions in all cases: protein: recombinant; tags: N-terminal GST; dsDNA, one strand shown
[1] = target: T1, FLI1 (Homo sapiens, UniProt Q01543 1-452)
T1 sequence: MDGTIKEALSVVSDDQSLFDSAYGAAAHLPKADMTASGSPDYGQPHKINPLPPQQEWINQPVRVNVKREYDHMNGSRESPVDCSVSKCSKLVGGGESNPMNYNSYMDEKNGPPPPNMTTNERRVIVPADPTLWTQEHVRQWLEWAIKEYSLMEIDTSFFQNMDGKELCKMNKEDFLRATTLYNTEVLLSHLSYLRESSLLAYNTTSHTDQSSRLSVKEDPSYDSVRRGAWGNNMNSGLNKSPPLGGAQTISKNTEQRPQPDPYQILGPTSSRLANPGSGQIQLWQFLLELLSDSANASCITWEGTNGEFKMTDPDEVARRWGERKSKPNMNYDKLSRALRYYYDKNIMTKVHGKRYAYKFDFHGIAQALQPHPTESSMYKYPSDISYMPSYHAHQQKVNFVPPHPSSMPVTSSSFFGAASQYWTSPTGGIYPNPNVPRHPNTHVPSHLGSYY
Outline: (§1)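 Binding signal is given per hexamer as its read frequency for a factor divided by its frequency in the tag-only sample. GST-fused human transcription factors were expressed in yeast, captured on glutathione beads, barcoded with DNA and pooled with that sample, then incubated with 200 nmole of a 16-mer random double-stranded DNA library in Tris/NaCl/DTT/glycerol buffer for 30 min at room temperature. The pools were then washed, crosslinked, proximity-ligated, amplified by PCR and sequenced on an Illumina NextSeq500.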

[2] = target: T2, ELK1 (Homo sapiens, UniProt P19419 1-428)
T2 sequence: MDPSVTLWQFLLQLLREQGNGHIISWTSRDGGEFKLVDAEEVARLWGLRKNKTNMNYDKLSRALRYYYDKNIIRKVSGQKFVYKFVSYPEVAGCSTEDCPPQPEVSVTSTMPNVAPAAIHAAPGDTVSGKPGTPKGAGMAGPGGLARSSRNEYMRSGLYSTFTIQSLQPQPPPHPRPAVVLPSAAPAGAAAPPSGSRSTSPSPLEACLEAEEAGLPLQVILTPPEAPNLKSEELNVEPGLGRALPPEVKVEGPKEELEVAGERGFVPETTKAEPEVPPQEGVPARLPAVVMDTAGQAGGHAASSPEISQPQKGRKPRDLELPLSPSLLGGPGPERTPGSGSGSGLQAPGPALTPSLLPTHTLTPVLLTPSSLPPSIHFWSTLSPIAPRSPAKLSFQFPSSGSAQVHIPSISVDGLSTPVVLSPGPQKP
Outline: as §1

[3] = target: T3, GABPA (Homo sapiens, UniProt Q06546 1-454)
T3 sequence: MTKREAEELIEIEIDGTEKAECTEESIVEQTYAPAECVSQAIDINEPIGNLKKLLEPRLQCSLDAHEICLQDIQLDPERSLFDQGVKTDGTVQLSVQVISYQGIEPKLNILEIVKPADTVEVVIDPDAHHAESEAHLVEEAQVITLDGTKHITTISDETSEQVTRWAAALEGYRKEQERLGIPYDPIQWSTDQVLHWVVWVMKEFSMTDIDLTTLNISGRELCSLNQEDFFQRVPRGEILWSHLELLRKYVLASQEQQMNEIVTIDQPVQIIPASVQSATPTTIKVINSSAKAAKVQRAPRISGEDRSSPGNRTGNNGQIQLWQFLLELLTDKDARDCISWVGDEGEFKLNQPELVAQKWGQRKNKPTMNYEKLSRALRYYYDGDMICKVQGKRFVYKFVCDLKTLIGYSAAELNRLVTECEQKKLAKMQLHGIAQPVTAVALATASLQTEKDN
Outline: as §1

[4] = target: T4, ERG (Homo sapiens, UniProt P11308 1-479)
T4 sequence: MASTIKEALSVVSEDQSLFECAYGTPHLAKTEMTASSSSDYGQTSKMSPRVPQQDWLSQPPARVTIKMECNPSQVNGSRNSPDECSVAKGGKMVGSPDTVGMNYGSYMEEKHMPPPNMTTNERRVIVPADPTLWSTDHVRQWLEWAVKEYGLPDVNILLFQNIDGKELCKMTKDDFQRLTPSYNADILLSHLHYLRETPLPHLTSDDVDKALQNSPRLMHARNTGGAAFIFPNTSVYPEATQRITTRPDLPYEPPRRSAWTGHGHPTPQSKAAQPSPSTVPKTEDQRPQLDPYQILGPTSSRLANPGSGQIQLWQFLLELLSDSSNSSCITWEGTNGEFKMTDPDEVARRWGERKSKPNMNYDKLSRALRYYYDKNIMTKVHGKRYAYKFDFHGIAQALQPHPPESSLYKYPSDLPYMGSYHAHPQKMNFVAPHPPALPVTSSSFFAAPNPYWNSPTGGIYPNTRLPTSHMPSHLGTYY
Outline: as §1

[5] = target: ELF1 (Homo sapiens, UniProt P32519 1-619)
Outline: as §1

[6] = target: T5, EHF (Homo sapiens, UniProt Q9NZC4 1-300)
T5 sequence: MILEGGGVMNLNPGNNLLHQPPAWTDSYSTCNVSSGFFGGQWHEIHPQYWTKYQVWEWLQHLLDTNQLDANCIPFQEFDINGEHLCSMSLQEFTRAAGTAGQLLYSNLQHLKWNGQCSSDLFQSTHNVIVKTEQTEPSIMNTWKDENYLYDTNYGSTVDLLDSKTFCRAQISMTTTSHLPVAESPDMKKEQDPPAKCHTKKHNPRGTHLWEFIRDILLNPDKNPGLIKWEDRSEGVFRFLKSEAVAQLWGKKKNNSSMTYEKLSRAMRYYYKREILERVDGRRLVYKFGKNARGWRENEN
Outline: as §1

[7] = target: SPI1 (Homo sapiens, UniProt P17947 1-270)
Outline: as §1

[8] = target: SPIB (Homo sapiens, UniProt Q01892 1-262)
Outline: as §1

[9] = target: T6, ELK3 (Homo sapiens, UniProt P41970 1-407)
T6 sequence: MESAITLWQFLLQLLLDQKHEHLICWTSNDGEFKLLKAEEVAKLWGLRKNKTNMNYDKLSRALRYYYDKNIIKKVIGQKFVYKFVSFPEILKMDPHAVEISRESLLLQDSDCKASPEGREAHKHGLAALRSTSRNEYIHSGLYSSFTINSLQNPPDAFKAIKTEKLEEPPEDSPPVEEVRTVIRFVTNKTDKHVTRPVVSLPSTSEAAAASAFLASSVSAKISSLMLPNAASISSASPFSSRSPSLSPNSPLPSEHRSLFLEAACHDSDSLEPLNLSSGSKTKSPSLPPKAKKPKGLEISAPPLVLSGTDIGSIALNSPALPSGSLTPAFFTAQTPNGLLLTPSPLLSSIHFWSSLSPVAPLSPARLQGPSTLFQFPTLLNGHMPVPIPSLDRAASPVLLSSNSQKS
Outline: as §1

[10] = target: T7, FEV (Homo sapiens, UniProt Q99581 1-238)
T7 sequence: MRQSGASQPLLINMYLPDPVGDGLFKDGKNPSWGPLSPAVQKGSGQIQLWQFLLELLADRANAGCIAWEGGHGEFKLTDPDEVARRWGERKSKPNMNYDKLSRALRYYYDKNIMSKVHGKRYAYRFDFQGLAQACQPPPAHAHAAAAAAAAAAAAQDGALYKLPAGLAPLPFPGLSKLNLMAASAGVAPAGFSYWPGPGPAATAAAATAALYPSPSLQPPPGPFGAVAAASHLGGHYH
Outline: as §1

[11] = target: ETV5 (Homo sapiens, UniProt P41161 1-510)
Outline: as §1

[12] = target: T8, SPIC (Homo sapiens, UniProt Q8N5J4 1-248)
T8 sequence: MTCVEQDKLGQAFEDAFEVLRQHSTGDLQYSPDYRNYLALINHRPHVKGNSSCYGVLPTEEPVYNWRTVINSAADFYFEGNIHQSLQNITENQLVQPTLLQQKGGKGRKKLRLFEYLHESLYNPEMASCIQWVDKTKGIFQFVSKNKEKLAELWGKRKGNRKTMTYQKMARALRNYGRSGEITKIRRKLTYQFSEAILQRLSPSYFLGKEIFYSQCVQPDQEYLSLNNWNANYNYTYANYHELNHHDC
Outline: as §1

[13] = target: ELF4 (Homo sapiens, UniProt Q99607 1-663)
Outline: as §1

[14] = target: ETV1 (Homo sapiens, UniProt P50549 1-477)
Outline: as §1

[15] = target: T9, ERF (Homo sapiens, UniProt P50548 1-548)
T9 sequence: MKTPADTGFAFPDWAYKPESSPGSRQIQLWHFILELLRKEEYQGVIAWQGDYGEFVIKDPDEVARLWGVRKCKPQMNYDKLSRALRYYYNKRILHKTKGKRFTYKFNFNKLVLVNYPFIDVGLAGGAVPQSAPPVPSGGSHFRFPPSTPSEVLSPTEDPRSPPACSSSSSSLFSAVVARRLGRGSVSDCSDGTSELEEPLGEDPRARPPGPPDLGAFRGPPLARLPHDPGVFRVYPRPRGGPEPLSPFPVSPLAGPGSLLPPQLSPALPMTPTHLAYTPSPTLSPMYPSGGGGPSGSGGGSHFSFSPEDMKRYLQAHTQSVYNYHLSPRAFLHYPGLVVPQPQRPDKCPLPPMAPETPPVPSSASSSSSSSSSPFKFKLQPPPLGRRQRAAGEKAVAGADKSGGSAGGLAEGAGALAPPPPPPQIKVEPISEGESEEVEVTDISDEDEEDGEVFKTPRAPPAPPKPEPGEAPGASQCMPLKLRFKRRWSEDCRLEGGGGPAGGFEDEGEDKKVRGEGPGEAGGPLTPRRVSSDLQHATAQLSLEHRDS
Outline: as §1

[16] = target: T10, ETV3L (Homo sapiens, UniProt Q6ZN32 1-361)
T10 sequence: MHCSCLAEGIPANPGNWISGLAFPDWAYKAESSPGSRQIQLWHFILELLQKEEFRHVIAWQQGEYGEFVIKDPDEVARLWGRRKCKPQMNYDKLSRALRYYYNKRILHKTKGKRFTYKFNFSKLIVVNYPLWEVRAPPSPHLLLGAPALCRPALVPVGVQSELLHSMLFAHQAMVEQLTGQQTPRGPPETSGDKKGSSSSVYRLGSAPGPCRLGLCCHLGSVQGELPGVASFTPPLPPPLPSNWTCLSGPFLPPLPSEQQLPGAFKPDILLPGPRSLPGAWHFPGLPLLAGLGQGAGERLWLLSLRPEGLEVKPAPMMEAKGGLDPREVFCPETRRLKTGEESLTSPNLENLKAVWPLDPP
Outline: as §1

[17] = target: T11, ETS2 (Homo sapiens, UniProt P15036 1-469)
T11 sequence: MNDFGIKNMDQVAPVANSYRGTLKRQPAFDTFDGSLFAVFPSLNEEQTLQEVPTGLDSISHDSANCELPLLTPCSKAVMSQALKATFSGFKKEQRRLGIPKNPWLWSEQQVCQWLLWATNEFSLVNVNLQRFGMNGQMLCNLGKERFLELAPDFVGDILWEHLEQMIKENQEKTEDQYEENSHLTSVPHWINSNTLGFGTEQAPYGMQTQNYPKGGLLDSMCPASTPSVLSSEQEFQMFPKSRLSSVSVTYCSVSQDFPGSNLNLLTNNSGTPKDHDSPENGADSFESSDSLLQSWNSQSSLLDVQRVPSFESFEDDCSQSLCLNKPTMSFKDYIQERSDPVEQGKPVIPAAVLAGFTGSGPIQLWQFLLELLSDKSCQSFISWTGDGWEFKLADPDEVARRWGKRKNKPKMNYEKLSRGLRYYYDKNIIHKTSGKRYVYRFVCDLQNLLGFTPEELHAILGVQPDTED
Outline: as §1

[18] = target: T12, ELF5 (Homo sapiens, UniProt Q9UKW6-2 1-255)
T12 sequence: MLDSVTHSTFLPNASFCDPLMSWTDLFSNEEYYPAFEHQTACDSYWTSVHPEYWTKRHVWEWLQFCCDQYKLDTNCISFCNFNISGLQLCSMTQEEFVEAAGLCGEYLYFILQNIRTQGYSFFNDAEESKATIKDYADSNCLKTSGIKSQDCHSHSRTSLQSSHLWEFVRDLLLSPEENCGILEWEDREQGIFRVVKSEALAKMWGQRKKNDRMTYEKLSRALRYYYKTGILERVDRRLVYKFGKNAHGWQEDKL
Outline: as §1

[19] = target: T13, ETV3 (Homo sapiens, UniProt P41162-2 1-143)
T13 sequence: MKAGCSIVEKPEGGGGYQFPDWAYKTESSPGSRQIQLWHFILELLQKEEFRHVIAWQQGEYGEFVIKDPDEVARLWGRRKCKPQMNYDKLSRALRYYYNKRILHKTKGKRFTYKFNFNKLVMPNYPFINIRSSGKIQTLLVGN
Outline: as §1

[20] = target: ETV6 (Homo sapiens, UniProt P41212 1-452)
Outline: as §1

Sequence of ETV6 (P41212 whole entry): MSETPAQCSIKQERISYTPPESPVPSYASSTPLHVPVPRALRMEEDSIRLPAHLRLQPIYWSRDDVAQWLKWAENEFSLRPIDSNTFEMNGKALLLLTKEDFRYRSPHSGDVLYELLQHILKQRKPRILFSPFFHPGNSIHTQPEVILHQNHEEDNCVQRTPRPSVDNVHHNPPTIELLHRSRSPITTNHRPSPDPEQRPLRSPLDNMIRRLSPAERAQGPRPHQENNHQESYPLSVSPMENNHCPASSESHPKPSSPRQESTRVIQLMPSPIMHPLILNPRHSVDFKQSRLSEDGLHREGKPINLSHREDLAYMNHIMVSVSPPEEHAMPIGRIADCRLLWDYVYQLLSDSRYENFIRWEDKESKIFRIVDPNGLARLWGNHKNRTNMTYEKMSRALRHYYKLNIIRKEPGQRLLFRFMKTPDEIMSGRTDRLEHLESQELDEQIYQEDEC
Sequence of SPIB (Q01892 whole entry): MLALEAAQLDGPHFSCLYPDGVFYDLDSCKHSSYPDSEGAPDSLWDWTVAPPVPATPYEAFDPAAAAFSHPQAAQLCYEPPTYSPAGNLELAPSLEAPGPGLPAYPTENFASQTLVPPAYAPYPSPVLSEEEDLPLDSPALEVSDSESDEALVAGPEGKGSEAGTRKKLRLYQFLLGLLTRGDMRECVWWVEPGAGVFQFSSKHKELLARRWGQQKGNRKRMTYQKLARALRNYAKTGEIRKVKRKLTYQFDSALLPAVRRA
Sequence of ETV5 (P41161 whole entry): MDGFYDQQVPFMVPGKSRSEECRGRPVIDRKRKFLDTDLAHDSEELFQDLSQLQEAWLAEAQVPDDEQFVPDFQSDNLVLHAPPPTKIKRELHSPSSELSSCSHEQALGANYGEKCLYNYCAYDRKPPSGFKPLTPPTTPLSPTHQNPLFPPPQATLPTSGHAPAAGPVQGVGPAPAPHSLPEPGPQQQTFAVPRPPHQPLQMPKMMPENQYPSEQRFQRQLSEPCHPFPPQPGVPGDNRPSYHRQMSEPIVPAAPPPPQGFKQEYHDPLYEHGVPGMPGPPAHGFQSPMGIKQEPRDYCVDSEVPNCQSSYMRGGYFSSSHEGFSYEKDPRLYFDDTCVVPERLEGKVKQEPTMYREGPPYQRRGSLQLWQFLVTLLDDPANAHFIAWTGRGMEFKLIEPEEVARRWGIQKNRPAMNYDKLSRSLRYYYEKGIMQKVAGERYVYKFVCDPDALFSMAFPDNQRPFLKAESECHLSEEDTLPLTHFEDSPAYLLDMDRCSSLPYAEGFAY
Sequence of ETV1 (P50549 whole entry): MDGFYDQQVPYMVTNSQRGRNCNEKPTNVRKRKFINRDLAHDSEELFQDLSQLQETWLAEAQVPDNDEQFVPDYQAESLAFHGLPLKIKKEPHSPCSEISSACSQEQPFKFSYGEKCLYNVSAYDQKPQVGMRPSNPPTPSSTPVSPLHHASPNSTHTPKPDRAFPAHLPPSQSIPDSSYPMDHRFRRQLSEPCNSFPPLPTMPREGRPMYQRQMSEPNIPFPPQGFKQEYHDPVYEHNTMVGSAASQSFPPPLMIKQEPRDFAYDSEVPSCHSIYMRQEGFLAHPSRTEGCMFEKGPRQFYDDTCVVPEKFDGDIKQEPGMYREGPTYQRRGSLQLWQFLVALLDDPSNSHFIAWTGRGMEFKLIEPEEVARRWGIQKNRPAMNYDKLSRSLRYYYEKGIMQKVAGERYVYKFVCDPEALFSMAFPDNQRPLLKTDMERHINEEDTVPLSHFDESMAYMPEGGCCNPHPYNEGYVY
Sequence of ELF4 (Q99607 whole entry): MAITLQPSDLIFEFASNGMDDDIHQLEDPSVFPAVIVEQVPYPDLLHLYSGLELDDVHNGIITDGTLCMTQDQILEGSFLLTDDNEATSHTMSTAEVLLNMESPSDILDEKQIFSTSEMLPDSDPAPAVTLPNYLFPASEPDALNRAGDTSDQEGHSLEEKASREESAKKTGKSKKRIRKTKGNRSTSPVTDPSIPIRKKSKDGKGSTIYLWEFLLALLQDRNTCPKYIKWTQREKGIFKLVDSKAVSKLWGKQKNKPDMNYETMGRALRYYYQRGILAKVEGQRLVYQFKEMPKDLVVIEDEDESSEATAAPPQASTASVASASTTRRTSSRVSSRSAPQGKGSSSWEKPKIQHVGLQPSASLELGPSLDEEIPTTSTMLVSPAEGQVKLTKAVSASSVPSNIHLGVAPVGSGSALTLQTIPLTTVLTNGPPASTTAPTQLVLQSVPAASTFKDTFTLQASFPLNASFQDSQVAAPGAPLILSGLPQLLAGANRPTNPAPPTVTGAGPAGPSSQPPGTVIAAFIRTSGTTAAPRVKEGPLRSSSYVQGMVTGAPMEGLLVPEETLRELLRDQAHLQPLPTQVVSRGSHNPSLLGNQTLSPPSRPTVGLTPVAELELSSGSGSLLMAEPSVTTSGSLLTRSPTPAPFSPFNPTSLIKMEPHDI
Sequence of ELF1 (P32519 whole entry): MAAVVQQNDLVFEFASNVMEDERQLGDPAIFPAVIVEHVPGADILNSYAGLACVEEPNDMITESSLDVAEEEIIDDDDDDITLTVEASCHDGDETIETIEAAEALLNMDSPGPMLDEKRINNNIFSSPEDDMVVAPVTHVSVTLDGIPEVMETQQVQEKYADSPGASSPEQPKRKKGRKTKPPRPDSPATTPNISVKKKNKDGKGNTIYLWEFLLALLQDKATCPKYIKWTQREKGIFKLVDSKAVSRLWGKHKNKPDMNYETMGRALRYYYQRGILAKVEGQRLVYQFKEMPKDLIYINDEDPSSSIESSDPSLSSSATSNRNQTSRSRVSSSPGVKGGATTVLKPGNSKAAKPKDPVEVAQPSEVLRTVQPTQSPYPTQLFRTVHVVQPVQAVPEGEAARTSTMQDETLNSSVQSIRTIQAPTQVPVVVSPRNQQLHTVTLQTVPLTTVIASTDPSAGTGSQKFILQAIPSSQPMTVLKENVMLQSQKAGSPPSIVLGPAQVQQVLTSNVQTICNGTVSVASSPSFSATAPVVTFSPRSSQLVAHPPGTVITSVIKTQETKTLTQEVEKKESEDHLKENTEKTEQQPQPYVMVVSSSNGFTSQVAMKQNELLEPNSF

ACCACC
binding signal [1]: 1.1 fold enrichment (6-mer frequency, TF over GST control)
binding signal [2]: 1.08 fold enrichment (6-mer frequency, TF over GST control)
binding signal [3]: 1.14 fold enrichment (6-mer frequency, TF over GST control)
binding signal [4]: 1.11 fold enrichment (6-mer frequency, TF over GST control)
binding signal [5]: 1.18 fold enrichment (6-mer frequency, TF over GST control)
binding signal [6]: 1.15 fold enrichment (6-mer frequency, TF over GST control)
binding signal [7]: 1.1 fold enrichment (6-mer frequency, TF over GST control)
binding signal [8]: 1.18 fold enrichment (6-mer frequency, TF over GST control)
binding signal [9]: 1.21 fold enrichment (6-mer frequency, TF over GST control)
binding signal [10]: 1.18 fold enrichment (6-mer frequency, TF over GST control)
binding signal [11]: 1.1 fold enrichment (6-mer frequency, TF over GST control)
binding signal [12]: 1.08 fold enrichment (6-mer frequency, TF over GST control)
binding signal [13]: 1.14 fold enrichment (6-mer frequency, TF over GST control)
binding signal [14]: 1.02 fold enrichment (6-mer frequency, TF over GST control)
binding signal [15]: 1.17 fold enrichment (6-mer frequency, TF over GST control)
binding signal [16]: 1.08 fold enrichment (6-mer frequency, TF over GST control)
binding signal [17]: 1.15 fold enrichment (6-mer frequency, TF over GST control)
binding signal [18]: 1.07 fold enrichment (6-mer frequency, TF over GST control)
binding signal [19]: 1.08 fold enrichment (6-mer frequency, TF over GST control)
binding signal [20]: 1.09 fold enrichment (6-mer frequency, TF over GST control)
